Source: PubChem BioAssay (Johns Hopkins Ion Channel Center)
Only some compounds are listed: those with a hit (about 1.6% of all), similar ones and a draw of the others.
KCNQ2 enhance: potentiators of rat KCNQ2 potassium channel; O88943; CHO-K1 KCNQ2, FluxOR thallium flux fluorescence; stronger effect = higher value; B-score at 10 µM; actives 0.54% (n = 310,000); AID 2239;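 active = fluorescence ratio B-score at least 3 SD of library B-scores, with initial fluorescence B-score within 3 of them, cut at about 5.3 in these data; same plate scores as AID 2156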;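 also: B-score of peak minus minimum over baseline fluorescence ratio after K+ and Tl+ stimulus; positive B-score means potentiation of KCNQ2 with more thallium influx and brighter signal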
KCNQ2 block: blocks the rat KCNQ2 potassium channel | O88943 | B-score at 10 µM | AID 2156 | CHO-K1 KCNQ2, FluxOR thallium flux, 20 min; stronger effect = lower value | actives 1.1% (n = 310,000);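 active = fluorescence ratio B-score at most minus 3 library SDs, with starting brightness B-score within 2 library SDs, cut at about -5.5 in these data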
Kir21 conf inh: confirmation of mouse Kir2.1 potassium channel inhibitors | shares compounds with KCNQ2 enhance | Kir2.1-expressing cells, FluxOR thallium flux fluorescence; stronger effect = lower value | Tl flux remaining, % of negative control (stronger effect = lower value), % at 10 µM | actives 41% (n = 2,300) | AID 2032;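 active = Primary-screen hit whose thallium flux fell at least 3 control SD below untreated wells in both duplicates, with normal baseline fluorescence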
HEK293 ctr: alters thallium flux in parental HEK293 cells, Kir2.1 counter-screen | shares compounds with KCNQ2 enhance | FluxOR thallium flux fluorescence; 0% = unstimulated blank wells | FluxOR signal as % of negative control (100 = no effect), % at 10 µM | actives 19% (n = 2,300) | AID 2105;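 active = dye signal at least 3 control SD above or below untreated wells in both duplicates, raw fluorescence within 3, either direction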;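 also: percent is based on the flux ratio of peak minus minimum fluorescence over baseline F0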
CHO-K1 Tl ctr: alters thallium flux in parental CHO-K1 cells, KCNQ2 counter-screen; shares compounds with KCNQ2 enhance; FluxOR thallium flux fluorescence; zero = vehicle mean+3SD, 100% = vehicle-minus-blank window; activity increase over 3SD of controls, % at 10 µM; actives 43% (n = 1,200); AID 2282;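 active = signal rise of at least 3 SD above the untreated control mean, in both duplicate wells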;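 also: counter screen of KCNQ2 potentiator hits so any rise reflects channel-independent effects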
KCNQ1 sel pot: tests whether KCNQ2 potentiators also act on human KCNQ1; activation over 3SD threshold, % at 10 µM; actives 28% (n = 1,200); AID 2283; shares compounds with KCNQ2 enhance; CHO KCNQ1 stable, FluxOR thallium flux fluorescence; beyond 3SD, as % of vehicle-control signal;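 active = fluorescence ratio rise of at least 3 SD of vehicle wells above their mean, in both replicate wells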
KCNQ2 pot confirm: confirmation of rat KCNQ2 potassium channel potentiators; potentiation, less the hit threshold, % at 10 µM; CHO-KCNQ2 cells, FluxOR thallium flux fluorescence; shares compounds with KCNQ2 enhance; actives 68% (n = 1,200);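 active = fluorescence ratio rising 3 SD or more over the vehicle control mean in both replicates, plus primary screen hit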;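 also: peak minus minimum thallium fluorescence divided by baseline after K/Tl stimulus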
Kir21 spec: tests whether KCNQ2 potentiators also affect mouse Kir2.1 | actives 2% (n = 1,200) | shares compounds with KCNQ2 enhance | activity over 3SD threshold, % at 10 µM | AID 2345 | HEK293 Kir2.1, FluxOR thallium flux fluorescence;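 active = fluorescence ratio rise of at least 3 SD above the vehicle-control mean, seen in both replicates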
KCNQ2 W236L MoA: rat KCNQ2 W236L mutant potentiation by KCNQ2 potentiators | shares compounds with KCNQ2 enhance | CHO KCNQ2-W236L, automated patch clamp current | current increase over 3SD of negative controls (%), stronger effect = higher value, % at 25 µM | actives 10% (n = 940);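 active = current increase at least 3 SD of the untreated controls above them in both duplicate recordings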
Target sequence (O88943 whole entry W236L, looked up): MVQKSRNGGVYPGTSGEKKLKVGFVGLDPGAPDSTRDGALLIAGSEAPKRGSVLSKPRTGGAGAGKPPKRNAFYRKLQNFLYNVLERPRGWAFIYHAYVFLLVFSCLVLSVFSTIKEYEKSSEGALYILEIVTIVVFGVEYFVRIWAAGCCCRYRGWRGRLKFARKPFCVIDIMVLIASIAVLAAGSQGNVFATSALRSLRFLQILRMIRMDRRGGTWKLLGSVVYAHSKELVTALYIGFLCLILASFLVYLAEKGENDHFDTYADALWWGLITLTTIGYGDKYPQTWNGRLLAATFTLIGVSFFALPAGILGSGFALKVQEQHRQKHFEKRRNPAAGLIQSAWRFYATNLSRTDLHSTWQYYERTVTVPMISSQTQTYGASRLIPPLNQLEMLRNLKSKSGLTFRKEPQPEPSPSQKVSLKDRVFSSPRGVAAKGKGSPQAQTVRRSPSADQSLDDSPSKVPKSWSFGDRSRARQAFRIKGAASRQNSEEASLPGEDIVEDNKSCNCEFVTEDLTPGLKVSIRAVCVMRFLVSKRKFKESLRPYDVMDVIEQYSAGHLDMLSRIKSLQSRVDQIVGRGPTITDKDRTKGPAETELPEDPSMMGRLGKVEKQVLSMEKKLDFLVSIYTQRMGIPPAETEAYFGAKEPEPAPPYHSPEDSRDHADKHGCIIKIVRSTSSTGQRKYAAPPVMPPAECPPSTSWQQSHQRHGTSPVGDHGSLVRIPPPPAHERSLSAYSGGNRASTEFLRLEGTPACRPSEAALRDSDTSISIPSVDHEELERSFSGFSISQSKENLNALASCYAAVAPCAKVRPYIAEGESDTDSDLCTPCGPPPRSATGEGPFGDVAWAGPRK
Of the large screens only hits and unclear results are named; the others gave an inactive call (follow-up assays come after a bar, where shown).

Cc1ccc(C(C(=O)NCc2ccc(F)cc2)N(C(=O)c2csnn2)C2CC2)cc1 (stereo not drawn)	none (no result: KCNQ2 enhance)
Cc1cccc(NC(=O)Cn2nnc3sc4c(c3c2=O)CC(C)(C)OC4)c1	none (no result: KCNQ2 enhance)
CC(C)(CO)NCC#Cc1ccccc1	none
Cc1cc(OC(=O)c2cc([N+](=O)[O-])ccc2Cl)c([N+](=O)[O-])c(=O)[nH]1	none
CN1CCN(CC(O)(c2ccc(Cl)cc2)c2ccc(Cl)cc2)CC1	none (no result: KCNQ2 enhance) | Kir21 conf inh 50% | HEK293 ctr inactive
Cc1ccc2cc(/C=C(\C#N)C(N)=O)c(N3CCCCC3)nc2c1	none (no result: KCNQ2 enhance)
CCn1c(COc2ccc(=O)n(-c3ccccc3)n2)nnc1SCc1ccc(C)cc1	none (no result: KCNQ2 enhance)
CN1C(=O)CSC1=NC12CC3CC(CC(C3)C1)C2	none (no result: KCNQ2 enhance)
O=C(NCCc1ccccc1)C(=O)NCC1CCCN1S(=O)(=O)c1cccs1 (stereo not drawn)	none
CC(C)CN(C(=O)COC(=O)C1=COCCO1)c1c(N)n(Cc2ccccc2)c(=O)[nH]c1=O	none (no result: KCNQ2 enhance)
CSCCC(NC(=O)c1ccccc1Cl)C(=O)OCC(=O)N1CCCC1=O (stereo not drawn)	none
O=C(/C=C/c1ccc(Cl)cc1)N1CCN(c2c(Cl)cccc2[N+](=O)[O-])CC1	none (no result: KCNQ2 enhance)
CN(C)Cc1c(O)ccc2oc(Cc3ccccc3)cc12	none | Kir21 conf inh 42% | HEK293 ctr inactive
CCCc1nnc(NC(=O)c2nc(S(=O)(=O)Cc3ccc(C)cc3)ncc2Cl)s1	KCNQ2 enhance 10 | CHO-K1 Tl ctr inactive | KCNQ1 sel pot inactive | KCNQ2 pot confirm 55 | Kir21 spec inactive | KCNQ2 W236L MoA 25%
Cc1ccc(NC(=O)CNC(=O)CC23CC4CC(CC(C4)C2)C3)c(O)c1	KCNQ2 enhance 10.2 | Kir21 conf inh inactive | HEK293 ctr inactive | CHO-K1 Tl ctr inactive | KCNQ1 sel pot inactive | KCNQ2 pot confirm 24.7 | Kir21 spec inactive | KCNQ2 W236L MoA inactive
CS(=O)(=O)N(CC(=O)O)Cc1cccc(CN(CC(=O)O)S(C)(=O)=O)c1	none (no result: KCNQ2 enhance)
Cc1cc(OCC(=O)NNC(=O)CCc2ccccc2)ccc1Br	none (no result: KCNQ2 enhance)
O=C(O)Cn1c(=O)c2c3c(sc2n(Cc2ccc(F)cc2)c1=O)CCCC3	none (no result: KCNQ2 enhance)
CS(=O)(=O)N(CC(=O)N1CCc2ccccc2C1)c1cccc(F)c1	none (no result: KCNQ2 enhance)
CCNc1nc(NCC)n2c(SCC(=O)N(CC)C3CCCCC3)nnc2n1	none
CC(=O)c1cccc(NC(=O)c2cc(-c3ccco3)nc3ccccc23)c1	none (no result: KCNQ2 enhance)
CCCCOc1ccc(CCC(=O)N/N=C/c2ccco2)cc1	KCNQ2 enhance 9.1 | Kir21 conf inh inactive | HEK293 ctr inactive | CHO-K1 Tl ctr 47 | KCNQ1 sel pot 65 | KCNQ2 pot confirm 33 | Kir21 spec inactive | KCNQ2 W236L MoA inactive
O=C(NC(=S)Nc1ccccc1)c1csnn1	KCNQ2 enhance 18.1 | Kir21 conf inh inactive | HEK293 ctr 487.0% | CHO-K1 Tl ctr inactive | KCNQ1 sel pot inactive | KCNQ2 pot confirm 73.3 | Kir21 spec inactive | KCNQ2 W236L MoA inactive
Cc1cccc(C)c1NC(=S)NC(=O)c1ccc(Br)o1	KCNQ2 enhance 14.1 | Kir21 conf inh inactive | HEK293 ctr inactive | CHO-K1 Tl ctr 0.9 | KCNQ1 sel pot inactive | KCNQ2 pot confirm 60.4 | Kir21 spec inactive | KCNQ2 W236L MoA inactive
CCC(C)c1ccccc1NC(=S)NC(=O)c1ccco1 (stereo not drawn)	KCNQ2 enhance 12 | Kir21 conf inh inactive | HEK293 ctr 383% | CHO-K1 Tl ctr inactive | KCNQ1 sel pot 68 | KCNQ2 pot confirm 48 | Kir21 spec inactive | KCNQ2 W236L MoA inactive
COC(=O)c1c(NC(=O)CSc2ncn[nH]2)sc(C)c1C	none (no result: KCNQ2 enhance)
Cc1cccc(N(C(=O)Cc2cccs2)C(C(=O)NC2CCCC2)c2ccncc2)c1 (stereo not drawn)	none (no result: KCNQ2 enhance)
CCN1CCN(C(=O)CN2C(=O)COc3ccc(C)cc32)CC1	none
O=c1c(Cl)c(Cl)cnn1Cc1nnc(-c2ccccc2Br)o1	KCNQ2 enhance 5.5 | Kir21 conf inh inactive | HEK293 ctr inactive | CHO-K1 Tl ctr 41 | KCNQ1 sel pot inactive | KCNQ2 pot confirm 12 | Kir21 spec inactive | KCNQ2 W236L MoA inactive
Cc1nc(Cl)sc1C(=O)Nc1cccc2ccccc12	none
CCOC(=O)C1CCCc2c1[nH]c1c(C(N)=O)cccc21 (stereo not drawn)	KCNQ2 enhance 9.7 | Kir21 conf inh inactive | HEK293 ctr inactive | CHO-K1 Tl ctr 3.7 | KCNQ1 sel pot inactive | KCNQ2 pot confirm 34 | Kir21 spec inactive | KCNQ2 W236L MoA inactive
COc1ccccc1CNCc1cccc(Oc2ccccc2)c1	none | Kir21 conf inh inactive | HEK293 ctr inactive
NC(=O)c1cccc2c3c([nH]c12)CCCC3	none
CCn1c(=S)[nH]c2sc3c(c2c1=O)CCCC3	KCNQ2 enhance 16 | Kir21 conf inh inactive | HEK293 ctr 393% | CHO-K1 Tl ctr 40 | KCNQ1 sel pot inactive | KCNQ2 pot confirm 60 | Kir21 spec inactive | KCNQ2 W236L MoA inactive
COc1ccc(NS(=O)(=O)c2csc(C(=O)N3CCCC3)c2)c(OC)c1	none (no result: KCNQ2 enhance)
COc1ccc(C(=O)NNC(=O)C(=O)Nc2cccc3ccccc23)cc1	KCNQ2 enhance 10.2 | Kir21 conf inh inactive | HEK293 ctr 156.5% | CHO-K1 Tl ctr 2.3 | KCNQ1 sel pot inactive | KCNQ2 pot confirm inactive | Kir21 spec inactive | KCNQ2 W236L MoA inactive
Cc1ccc(/C=C/C(=O)N2CC(C)CC(C)C2)o1 (stereo not drawn)	KCNQ2 enhance 6.2 | Kir21 conf inh inactive | HEK293 ctr inactive | CHO-K1 Tl ctr inactive | KCNQ1 sel pot inactive | KCNQ2 pot confirm inactive | Kir21 spec inactive | KCNQ2 W236L MoA inactive
CC1(c2ccccc2)CC(C)(C)N2C(=O)C3(C(C#N)=C(N)Oc4cc(O)ccc43)c3cccc1c32 (stereo not drawn)	none
CCn1c(N2CCN(S(=O)(=O)c3ccccc3C(F)(F)F)CC2)nc2ccccc21	none (no result: KCNQ2 enhance)
O/N=C/c1cn(-c2ccccc2)nc1-c1cccnc1	none (no result: KCNQ2 enhance)
Cc1ccc(S(=O)(=O)N(C)c2nc3ccccc3[nH]c2=S)cc1	KCNQ2 enhance 5.6 | Kir21 conf inh inactive | HEK293 ctr 154% | CHO-K1 Tl ctr inactive | KCNQ1 sel pot inactive | KCNQ2 pot confirm inactive | Kir21 spec inactive
CCCCc1ncc(CN2CCC(n3nccc3NC(=O)c3ccccc3OC)CC2)[nH]1	none
Cc1[nH][nH]c(=O)c1C(c1ccc(-c2cccc(Cl)c2)o1)c1c(C)[nH][nH]c1=O	KCNQ2 block -5.9 | Kir21 conf inh inactive | HEK293 ctr inactive
CCN(C(=O)CCS(=O)(=O)c1cccc2nonc12)c1ccc(F)cc1	none (no result: KCNQ2 enhance)
